TNAP act DEA – human TNAP enzyme activators, primary screen, biochemical, luminescent, intermediate phosphate acceptor level | Alkaline phosphatase, tissue-nonspecific isozyme (Homo sapiens), P05186 | purified TNAP, CDP-star luminescence, 100 mM DEA, 30 min; active compounds read high; scale: 0 levamisole-inhibited, 1 vehicle-only enzyme | activation factor at 20 µM | 64,000 tested, under 10 active;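 active = activation factor of at least 2 at 20 µM, relative to controls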
PLAP act – PLAP enzyme activators, biochemical, luminescence, HTS; purified PLAP enzyme, luminescent substrate read-out; active compounds read high; activation fold at 20 µM; 1.2% of 96,000 active; in the data active = activation fold above about 2
E coli RNAP – E. coli RNAP inhibitors, biochemical; DNA-directed RNA polymerase subunit beta (Escherichia coli (strain K12)), P0A8V2; E. coli RNA polymerase, fluorescence transcription assay; inhibition, %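 (tested at 10 µM)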; 0.2% of 62,000 active; in the data active = inhibition above about 20%;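 also: 0% = enzyme without compound and 100% = no enzyme blank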
Target sequence (P0A8V2 whole entry, looked up): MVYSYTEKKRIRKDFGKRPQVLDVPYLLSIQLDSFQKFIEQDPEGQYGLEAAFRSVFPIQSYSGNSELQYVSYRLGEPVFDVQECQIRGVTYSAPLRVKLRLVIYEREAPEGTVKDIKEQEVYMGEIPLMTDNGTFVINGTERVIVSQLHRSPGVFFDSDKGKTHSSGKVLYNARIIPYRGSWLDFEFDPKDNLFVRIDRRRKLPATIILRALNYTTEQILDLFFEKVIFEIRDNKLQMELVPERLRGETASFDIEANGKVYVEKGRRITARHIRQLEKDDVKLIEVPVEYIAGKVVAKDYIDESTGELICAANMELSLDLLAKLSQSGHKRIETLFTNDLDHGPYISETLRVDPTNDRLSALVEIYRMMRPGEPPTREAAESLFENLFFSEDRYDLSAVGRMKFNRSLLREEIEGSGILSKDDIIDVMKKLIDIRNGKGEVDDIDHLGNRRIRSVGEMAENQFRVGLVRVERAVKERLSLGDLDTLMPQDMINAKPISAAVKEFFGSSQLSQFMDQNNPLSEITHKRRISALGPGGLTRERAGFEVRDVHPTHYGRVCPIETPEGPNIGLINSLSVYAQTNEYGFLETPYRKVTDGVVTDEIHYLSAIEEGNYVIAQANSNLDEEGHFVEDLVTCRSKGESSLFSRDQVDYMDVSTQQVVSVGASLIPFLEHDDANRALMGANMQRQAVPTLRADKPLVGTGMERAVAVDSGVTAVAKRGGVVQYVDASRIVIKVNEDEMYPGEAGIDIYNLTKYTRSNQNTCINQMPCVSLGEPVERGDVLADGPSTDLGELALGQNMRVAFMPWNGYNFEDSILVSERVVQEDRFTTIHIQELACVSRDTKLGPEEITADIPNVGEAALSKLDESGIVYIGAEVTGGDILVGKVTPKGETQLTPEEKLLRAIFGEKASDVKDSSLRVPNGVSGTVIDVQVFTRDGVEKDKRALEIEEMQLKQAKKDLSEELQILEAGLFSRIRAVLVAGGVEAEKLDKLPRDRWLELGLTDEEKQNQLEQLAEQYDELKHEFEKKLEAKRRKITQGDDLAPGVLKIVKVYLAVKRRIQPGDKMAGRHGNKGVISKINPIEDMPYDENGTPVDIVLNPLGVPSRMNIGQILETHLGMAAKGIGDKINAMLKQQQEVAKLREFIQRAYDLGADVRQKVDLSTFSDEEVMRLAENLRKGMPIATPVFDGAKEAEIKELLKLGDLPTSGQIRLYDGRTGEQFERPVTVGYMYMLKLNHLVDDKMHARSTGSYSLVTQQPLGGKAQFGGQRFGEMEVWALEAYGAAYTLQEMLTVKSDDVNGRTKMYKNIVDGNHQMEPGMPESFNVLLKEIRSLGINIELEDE
The depositor's hits bear a star; / = no result given. The entries come from a sample that favours hits as a whole.

SMILES	TNAP act DEA	PLAP act	E coli RNAP
O=c1[nH]ncc2c3ccccc3n(Cc3ccccc3)c12	1	0.9	-2
O=C(CSc1nc2ccc([N+](=O)[O-])cc2[nH]1)c1ccc2ccccc2c1	/	0.9	/
CCn1c(C)nc2cc(C(=O)n3cc(C(=O)c4cc(F)ccc4O)cn3)ccc21	1	2.1*	7
CCOC(=O)c1cc(-c2nnc(-c3ccc(Oc4ccccc4)cc3)o2)c(C)nc1C	0.9	1.3	7
CCC(Sc1nc2ccccc2[nH]1)C(=O)Nc1cc(C)on1 (configuration not stated)	1.1	2.1*	1
COCCCn1c(Cc2csc(Nc3cccc(Cl)c3)n2)nnc1SCC(=O)OC	1.1	2*	1
c1ccc2c(c1)CCN(c1ncnc3nc[nH]c13)C2	1	1.5	-2
N#Cc1cc2c(nc1SCc1cccnc1)CCC2	0.9	0.8	0
COc1ccc(CCNC(=O)c2cc(-c3cc(C)ccc3O)n[nH]2)cc1OC	/	2.9*	/
CC(C)n1c(N2CCN(C(=O)c3cccs3)CC2)nc2ccccc21	1.1	1.7	4
CCC(C)C(NC(=O)c1ccccc1NC(=O)c1ccc(OC)cc1)C(=O)NCc1ccco1 (configuration not stated)	1	2.1*	1
C=CCc1c(OC)ccc2ccc(=O)oc12	/	1	/
c1ccc2[nH]c(SCc3ccc(-c4nnco4)cc3)nc2c1	0.9	2*	2
Cn1c(CNc2ccccc2)nc2ccccc21	1	1.2	0
COc1ccc(OC)c(Nc2nc(-c3sc(NC(=O)C(C)(C)C)nc3C)cs2)c1	/	1.1	/
Cc1cc(C)cc(OCc2nnc(SCC(=O)OC(C)C)o2)c1	/	1.2	/
COc1ccc(CCNc2ncnc3c2oc2ccccc23)cc1OC	0.9	1	14
CCOc1ccccc1NC(=O)CCSc1nc2n[nH]c(C)c2c(=N)n1-c1ccccc1Cl	1	1.8	3
CCOc1cccc(-c2nn3c(-c4cc(C)[nH]n4)nnc3s2)c1	1.1	2.4*	8
O=C(NNC1=C(C(=O)C(F)(F)F)CCC1)c1ccccc1O	/	1.8	/
COc1ccc(CN(C)C2CCCCC2)c(C)c1C	/	0.8	/
Cc1cc(C(=O)CSc2nc3ccc(Cl)cc3[nH]2)c(C)n1C	1	2.1*	12
CCOC(=O)c1c(C)[nH]c(C(=O)OCC(=O)N2CCN(S(=O)(=O)c3ccccc3)CC2)c1C	1	1.3	10
O=C1NC(Nc2nccs2)(C(F)(F)F)C(=O)N1CCc1ccccc1 (configuration not stated)	0.9	2*	-7
O=S(=O)(c1ccc2nc(Cc3cccc(C(F)(F)F)c3)[nH]c2c1)N1CCOCC1	0.9	1	4
SMILES	TNAP act DEA	PLAP act	E coli RNAP
COc1ccc(NC(=S)NNC(=O)OC(C)(C)C)cc1OC	/	2.5*	/
Fc1ccc(NCc2nnc(SCc3nnc(-c4ccccc4)o3)n2CC2CCCO2)cc1 (configuration not stated)	0.8	1.2	-13
Cn1cc(Br)c(C(=O)NNC(=O)c2cccc(Br)c2)n1	/	2.3*	/
O=C1CC(c2ccco2)CC(O)=C1C=Nc1cc(Cl)ccc1O (configuration not stated)	0.9	2.5*	4
CCc1nnc(NC(=O)CCC(=O)N2CCN(CCOc3ccc(C)cc3)CC2)s1	0.8	1.5	/
Cc1cc(N2CCCCC2)nc2ccc(NC(=O)CCC(=O)NCCC(C)C)cc12	/	2.2*	/
COc1ccccc1CNC(=O)c1nn(-c2ccc(C)cc2)c(=O)c2c1c1ccccc1n2C	/	1.2	/
O=C(NCc1ccco1)c1ccccc1NS(=O)(=O)c1cccs1	0.9	1.4	7
Cc1nn(C)c(C(=O)NNC(=S)Nc2ccc(Cl)cc2)c1[N+](=O)[O-]	/	1.7	/
CC(NC(=O)c1cc2ccccc2o1)c1cccs1 (configuration not stated)	0.9	0.8	8
Cc1cc(C(F)(F)F)nn1CC(=O)NNC(=S)NCC(C)C	/	2.6*	/
O=S1(=O)CC(O)C(Nc2ccccc2Cl)C1 (configuration not stated)	0.9	1.1	/
CCOC(=O)N1CCC(NC(=O)C2CCCN(C(=O)N3CCOc4ccccc43)C2)CC1 (configuration not stated)	1.1	1.7	4
CCOC(=O)c1ccc(Nc2ncnc3nc[nH]c23)cc1	1	1.2	11
O=C(N/N=C/C=C/c1ccccc1)c1n[nH]c2c1CCC2	/	2.4*	/
COc1ccc(C(=O)NNC(=O)CSc2nnc(COc3ccc4ccccc4c3)n2C)cc1	/	1	/
CCOC(=O)C1CCN(Cc2ccc(O)c3ncccc23)CC1	1	1.8	0
CCc1cccc(C)c1NC(=O)C(c1ccccc1)N1CCC1=O (configuration not stated)	/	1.2	/
CC(=O)c1ccc(-n2nnnc2SCC(=O)NNC(=O)c2ccco2)cc1	/	2.2*	/
COc1ccc(C)cc1S(=O)(=O)N1c2ccccc2CC1C (configuration not stated)	/	1.3	/
CCOC(=O)c1c2n(c3c(NCc4ccccc4)ncnc13)CCCC2	1.1	2.5*	3
O=C(CN1CCOCC1)OCCCC1CCCCC1	0.9	1.1	-3
COc1cc2nc(NCCN3CCOCC3)n3nc(-c4ccccc4)nc3c2cc1OC	1	/	0
O=C(NC(=S)N(CCCCO)C1CCCCC1)c1sc2ccccc2c1Cl	/	1.4	/
O=C(Cc1cn2ccsc2n1)Nc1nc2c(s1)CCCC2	1	2*	0
SMILES	TNAP act DEA	PLAP act	E coli RNAP
Cc1c(O)ccc(-c2[nH]ncc2-c2nc3ccccc3s2)c1O	/	2.2*	/
O=C(CSc1nnc(-c2csc3c2CCCC3)o1)Nc1ccccc1	1	2*	7
O=C(c1ccccc1)c1nc[nH]c1C(=O)Nc1ccccn1	1	2.2*	7
Cc1ccc(Cl)cc1N1CCN(Cc2nc3ccsc3c(=O)[nH]2)CC1	/	2.3*	/
CCOC(=O)c1cnn(-c2ccccc2)c1-n1cccc1C(=O)C(=O)Nc1ccccc1	/	1.1	/
O=C(NC1CCCC1)c1ccc2nc[nH]c2c1	0.9	1.1	3
Cc1ccc(NCc2nnc(SCC(=O)NCc3ccco3)n2CC2CCCO2)cc1Cl (configuration not stated)	0.9	1.6	-12
COC(=O)Nc1ccc2ncn(C)c(=O)c2c1	/	0.8	/
Cc1nc2scc(-c3cccs3)c2c(=O)[nH]1	/	0.9	/
Cc1ccc(OC(=O)c2oc3ccc(F)cc3c2C)c(C)c1	/	1	/
O=c1[nH]cnc2scc(C3COc4ccccc4O3)c12 (configuration not stated)	0.9	2.1*	8
Cc1ccc(SCc2cc(=O)[nH]c(/N=C(\N)Nc3ccc(C)c(C)c3)n2)cc1	/	1.1	/
COc1ccc(OC)c(NC(=O)C(=O)N/N=C/c2ccccc2[N+](=O)[O-])c1	/	1.2	/
O=[N+]([O-])c1ccc(N2CCN(CCO)CC2)cc1Sc1nc2ccccc2[nH]1	/	1.3	/
Nc1nncn1C(=O)CCc1ccccc1	0.9	1.4	5
CCN1CCN(C(=O)Nc2ccc(Cc3ccc(NC(=O)N4CCN(CC)CC4)cc3)cc2)CC1	0.9	2*	2
